Structures are written as SMILES. Records with an inconclusive call do not appear. Active and inactive are the calls of the source. Calls follow the shape of the full dose curve. Peptide text beside a SMILES is read from it. Bounds are passed on as bounds.
Potency is read from the fitted curve at half-maximal effect.

The assay in a line: Cell Viability - MRC5 (AID 434).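 Also: potency reflects cytotoxicity seen as loss of intracellular ATP.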 The conditions noted are these: MRC5 lung fibroblast viability, qHTS. From the text: NIH Chemical Genomics Center [NCGC]
NIH Molecular Libraries Screening Centers Network [MLSCN]
National Institutes of Environmental Health Sciences [NIEHS]
National Toxicology Program [NTP]
We have developed a 1536-well cell-based assay for quantitative high throughput screening (qHTS) against a number of cell lines to determine in vitro cytotoxicity of small molecules. This particular assay uses the MRC5 cell line which is derived from normal human lung fibroblasts.
NCGC Assay Protocol Summary:
The CellTiter-Glo luminescent cell viability assay (Promega) is a homogeneous method to measure the number of viable cells in culture. The end point readout of this assay is based on quantitation of intracellular ATP, an indicator of metabolic activity, using the luciferase reaction. Luciferase catalyzes the oxidation of beetle Luciferin to oxyluciferin and light in the presence of ATP. The luminescent signal is proportional to amount of ATP present.
Using the CellTiter-Glo luminescent cell viability assay, the amount of cellular ATP was measured in the MRC5 cell line with complete culture medium following compound treatment for 40 hours. The assay was performed in opaque white Kalypsys 1536-well plates. In the screen, tamoxifen and doxorubicin were used as positive controls. Library compounds were measured for their ability to cause acute toxicity in the cell line, as reflected by a decrease in intracellular ATP levels, in a concentration-dependent manner. Data were normalized to the controls for basal activity (DMSO only) and 100% inhibition (100 uM tamoxifen). AC50 values were determined from concentration-response data modeled with the standard Hill equation.
qHTS protocol for CellTiter Glo MRC5 cellular assay
[Step] [Parameter] [Value] [Description]
1. Reagent; 5 uL; 1500 MRC5 cells/well
2. Time; 5 hr; 37 °C incubation
4. Controls; 23 nL; Tamoxifen 0.34 uM to 100 uM & Doxorubicin 0.02 nM to 100 uM
5. Time; 40 hr; 37 °C incubation
6. Reagent; 5 uL; CellTiter Glo reagent
7. Time; 20 min; Room Temperature
8. Detection; Luminescence; Viewlux plate reader
Keywords: cell viability, cytotoxicity, MRC5 cell line, luminescence, NTPHTS, NTPHTS_NCGC, NIEHS, EPA, DSSTox, MLSMR, MLSCN, NIH Roadmap, qHTS, NCGC
Turning to `CN(C)c1ccc2nc3ccc(=[N+](C)C)cc-3sc2c1`, the Potency was 37.8 µM (active).
As to `Cc1ccc(C)c(OCCCC(C)(C)C(=O)O)c1`, the Potency was > 92 µM (inactive).
For `NS(=O)(=O)c1cc(C(=O)O)c(NCc2ccco2)cc1Cl`, the Potency is > 92 µM (inactive).
The value for `CS(=O)(=O)OCCCCOS(C)(=O)=O` was > 92 µM (inactive); that for `Cc1cc(O)c2c(c1)C(=O)c1cc(O)cc(O)c1C2=O` was > 92 µM (inactive); that for `CCc1nc(N)nc(N)c1-c1ccc(Cl)cc1` was > 92 µM (inactive).
The value for `CC(=O)Nc1ccc(O)cc1` was > 92 µM (inactive); that for `CCCCC(CC)COC(=O)C(C#N)=C(c1ccccc1)c1ccccc1` (stereo not drawn) was > 92 µM (inactive).
The value for `COc1c2occc2cc2ccc(=O)oc12` was > 92 µM (inactive); that for `Nc1ccc(S(N)(=O)=O)cc1` was > 92 µM (inactive).
On to `c1ccc2[nH]c(-c3cscn3)nc2c1`, for which the Potency is > 92 µM (inactive).
As for `COC(=O)[C@H](Cc1ccccc1)NC(=O)[C@@H](N)CC(=O)O` (H-Asp-Phe-OMe), the figure is > 92 µM (inactive).
As for `CCCc1cc(=O)[nH]c(=S)[nH]1`, the figure is > 92 µM (inactive).

The values above are taken from PubChem BioAssay (NCATS).
